# A selection: hits, their analogues and other compounds. The true share with any hit is near 19%.
# TDP1 cell CPT: growth inhibition of DT40 Tdp1-/-;hTDP1 cells with camptothecin (screen for TDP1 inhibitors). Potency, µM (doses to about 46.2 µM), without a hit: at the top dose activity change, negative = growth inhibition, most hits filed as inhibitors. AID 686979. hit rate 12% among 420,000. chicken DT40 Tdp1-/-;hTDP1 cells + 20 nM CPT, ATP luminescence, 48 h; note: potency is the fitted concentration of half-maximal effect; nearly all actives have a fitted effect of over 55% in size
#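 Chicken DT40 Tdp1-/- cells stably complemented with human TDP1 were seeded at 400 cells/well in medium containing 20 nM camptothecin, exposed to pin-transferred compounds, and grown at 37 °C for at least 48 hr. Viability was read as ATP luminescence.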
# Giardia killer: Giardia lamblia killing. hit rate 0.15% among 340,000. activity change, % at 7.66 µM, hits read low. AID 540267. Giardia lamblia trophozoite viability; in the data active = activity change below about -80%; inconclusive = between about -30% and that limit;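 note: parasites exposed to compound for two days anaerobically before the ATP read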
#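 Each well holds 100 Giardia trophozoites and compound. After two days (48 hrs) at 37 deg C in anaerobic conditions, ATP is quantified by luminescence.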
# ELG1 DNA repair: blocks ELG1-dependent DNA repair in HEK293T cells. HEK293T ELG1-luciferase reporter, luminescence, 16 h; DNA damage induced by 5-fluorouridine. Potency, µM (highest dose often 46.1 µM), without a hit: top-dose activity change, negative = inhibition, hits mostly inhibitors. hit rate 2.3% among 330,000; note: potency is the fitted concentration of half-maximal effect; nearly all actives have a fitted effect of over 55% in size
#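 In this reporter screen, reduction of luminescence relative to DMSO vehicle indicated activity. Compounds and 5-fluorouridine were added together to 2,000 cells per well, incubated for 16 hr at 37 °C, then developed with ONE-Glo.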
# TDP1 block: TDP1 (human) enzyme inhibition | Q9NUW8 | hit rate 0.28% among 350,000 | Potency, µM (doses to about 130 µM), inactives show at the highest dose activity change, negative = inhibition, actives largely listed as inhibitors | AID 485290 | recombinant TDP1, AlphaScreen DNA substrate cleavage; note: potency is the fitted concentration of half-maximal effect; nearly all actives have a fitted effect of over 40% in size
# Target sequence (Q9NUW8 whole entry, looked up): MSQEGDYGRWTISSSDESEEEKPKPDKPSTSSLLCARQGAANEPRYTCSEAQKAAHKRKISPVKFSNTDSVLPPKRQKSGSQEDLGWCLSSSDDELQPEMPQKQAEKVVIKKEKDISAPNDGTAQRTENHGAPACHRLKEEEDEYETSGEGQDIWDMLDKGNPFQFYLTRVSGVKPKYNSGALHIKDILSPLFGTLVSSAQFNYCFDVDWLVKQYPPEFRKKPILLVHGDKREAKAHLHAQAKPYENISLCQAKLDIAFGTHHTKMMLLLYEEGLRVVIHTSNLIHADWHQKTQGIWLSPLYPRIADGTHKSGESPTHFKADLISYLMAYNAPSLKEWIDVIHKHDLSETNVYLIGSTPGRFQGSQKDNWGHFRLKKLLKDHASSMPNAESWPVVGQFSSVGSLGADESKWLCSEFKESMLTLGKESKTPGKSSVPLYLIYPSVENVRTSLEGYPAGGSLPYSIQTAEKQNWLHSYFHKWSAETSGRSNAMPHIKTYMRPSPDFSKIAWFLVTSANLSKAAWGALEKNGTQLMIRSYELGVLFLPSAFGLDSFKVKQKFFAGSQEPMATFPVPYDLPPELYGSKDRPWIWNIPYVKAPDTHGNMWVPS
#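 Steps: enzyme plus compound, 15 min RT; add biotin/phosphotyrosine-FITC oligonucleotide (15 nM final), react 5 min; add donor/acceptor beads (10 ug/ml final), 10 min; read AlphaScreen. Tdp1 at 1 nM final.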
# DT40 TDP1 no CPT: qHTS for Inhibitors of human tyrosyl-DNA phosphodiesterase 1 (TDP1): qHTS in cells in absence of CPT. DT40 Tdp1-/- hTDP1 cells, no CPT, ATP luminescence, 48 h. Potency, µM (top dose mostly 46.2 µM), inactives show at the highest dose activity change, negative = growth inhibition, usual class: inhibitors. hit rate 15% among 420,000. AID 686978, 2013; note: potency is the fitted concentration of half-maximal effect; nearly all actives have a fitted effect of over 55% in size
#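 Chicken DT40 Tdp1-/- cells stably complemented with human TDP1 were seeded at 400 cells/well with DMSO in place of 20 nM camptothecin. After compound pinning, cells grew at least 48 hr at 37 °C; viability read by CellTiter-Glo luminescence.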
# IL-1B inflam inh: blocks inflammasome-driven IL-1 beta release; hit rate 4.7% among 360,000; THP-1 LPS/ATP IL-1B secretion, AlphaLISA, 16 h; active compounds read low; AID 743279; activity change, % at 57.5 µM; in the data active = activity change below about -50%; inconclusive = mostly about -30% to -49%
#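 Secreted IL-1B measured by AlphaLISA bead assay after 16 h compound exposure of THP-1 cells; compounds (final up to 57.5 uM) added 1 h before LPS (250 ng/mL) and ATP (1.25 mM) stimulation; lower signal means less secretion.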
# * = called active by the depositor; ? = inconclusive; . = no result shown; [ ] = another dose, or the depositor's remark. Unless noted, calls come from the whole dose curve; as a rule, active = well fitted curve in the direction sought with a large enough effect; inconclusive = small, poorly fitted or top-dose-only effect, or another doubt; inactive = no such curve, though single readings can be large; an effect the other way counts as inactive or inconclusive. % is set by controls: 0 for no effect and ±100 for the full control effect.
SMILES,TDP1 cell CPT,Giardia killer,ELG1 DNA repair,TDP1 block,DT40 TDP1 no CPT,IL-1B inflam inh
Cn1cccc1/C=C1/C(=O)NC(=O)N(Cc2ccccc2)C1=O,4.6µM*,-11,12%,5%,2.3µM*,-22
COc1ccc(-n2nnnc2C(c2ccccc2)N2CCC(n3c(=O)[nH]c4ccccc43)CC2)cc1 (stereo not given),16µM*,.,.,.,15µM*,?
O=C(OCC(=O)N1CCCCC1)c1cc(S(=O)(=O)N2CCOCC2)c(Cl)cc1Cl,4%,-11,?,1%,0%,-59*
C=CCn1c(O)c(C(=O)CCCCCC)c(=O)[nH]c1=O,12µM*,-4,?,3%,8.2µM*,33
Cc1cccc(-n2c(/C=C/c3ccc([N+](=O)[O-])o3)nc3ccccc3c2=O)c1,3.3µM*,-88*,?,0%,4.6µM*,-104*
CCOC(=O)C1(c2ccccc2)CCN(CC(=O)Nc2cccc3ccccc23)CC1,?,6,?,5%,?,-16
CCC(=O)O[C@](Cc1ccccc1)(c1ccccc1)[C@H](C)CN(C)C,43µM*,.,.,.,38µM*,.
O=C(Nc1ccc(F)cc1)Oc1ccc[nH]c1=O,?,-23,?,-3%,?,?
NCC[C@H](NC(=O)[C@@H](N)CCCN=C(N)N[N+](=O)[O-])C(N)=O,.,.,.,12%,.,.
CCN(CC)P(=O)(Nc1ccc(Br)cc1)c1c(C)nn(CCC#N)c1NC(=O)c1ccc(Cl)cc1 (stereo not given),?,9,-3%,6%,?,-19
CCNC1(c2cccs2)CCCCC1=O (stereo not given),6%[21.1 µM],.,.,.,-16%[21.1 µM],.
COC(=O)C1=C(c2ccc(F)cc2OCc2ccccc2)C[C@@H]2CC[C@H]1N2C(=O)NCc1cccc(F)c1,?,?,?,0%,?,-29
Oc1ccccc1/C=N/[n+]1ccccc1,21µM*,?,0%,0%,18µM*,4
CC(=O)Nc1cnc(-c2ccccc2O)cn1,?,.,.,.,-21%,24
C[C@H]1O[C@@H](OC2CC[C@]3(C=O)[C@H]4CC[C@]5(C)[C@@H](C6=CC(=O)OC6)CC[C@]5(O)[C@@H]4CC[C@]3(O)C2)CC2OC(C)(C)OC21 (stereo not given in full),1.8µM*,12,?,.,1µM*,-93*
CCC(C)n1c(O)c(C=NCC2CCCO2)c(=O)[nH]c1=S (stereo not given),6%,4,1%,.,4%,-4
Cc1ccc(-n2c(/C=C/c3cccc4ccccc34)nc3ccccc3c2=O)cc1,?,.,.,8%,21µM*,.
CCN1C[C@]2(COC)CC[C@H](OC)[C@@]34C5C[C@@H]6[C@@H](OC)C[C@@]7(OCO[C@@]7([C@@H](O)C23)[C@@H]14)C5[C@H]6OC (stereo not given in full),0%,.,.,5%,0%,.
C=CCn1c(O)c(C(C)=NCc2cccnc2)c(=O)[nH]c1=O,-1%,28,?,3%,0%,3
CN1CCc2cccc(Cl)c2CC1,-7%,13,-3%,4%,3%,16
C[C@@H]1O[C@H](O[C@@H]2CC[C@@]3(C=O)[C@H]4CC[C@@]5(C)[C@@H](C6=CC(=O)OC6)CC[C@@]5(O)[C@@H]4CC[C@]3(O)C2)C[C@H](O)[C@@H]1O,.,.,.,10%[21 µM],.,.
CCC(=O)OC(Cc1ccccc1)(c1ccccc1)[C@H](C)CN(C)C (stereo not given in full),?,1,-1%,2%,?,-7
COc1ccc(S(=O)(=O)N(C)C[C@H]2OCCCC[C@H](C)Oc3ccc(N(C)C)cc3C(=O)N([C@H](C)CO)C[C@@H]2C)cc1,?,.,.,.,?,27
C[C@@H](CO)NC(=O)[C@@H]1C=C2c3cccc4[nH]cc(c34)C[C@H]2N(C)C1,?,.,.,2%,?,.
O=C(CCC1CCN(Cc2ccccc2)CC1)c1ccc2c(c1)NCCCC2,?,.,.,.,12µM*,.
SMILES,TDP1 cell CPT,Giardia killer,ELG1 DNA repair,TDP1 block,DT40 TDP1 no CPT,IL-1B inflam inh
COc1cc(CN2CCc3nc(N4CCN(c5ncccn5)CC4)ncc3C2)cc(OC)c1OC,8.2µM*,.,.,-1%,8.2µM*,.
CC(C)(O)C(Cl)(Cl)Cl,?,.,.,5%,?,.
Cc1cc(C)cc(NC2=NCCCS2)c1,?,8,9%,5%,-12%,-5
CN(C)c1ccc(P(=O)(OC2CCCCC2)C(Nc2ccccc2)c2cccnc2)cc1 (stereo not given),?,-5,?,5%,21µM*,-52*
CCOc1ccccc1NC(=O)c1cccn(Cc2ccccc2C)c1=O,-2%,.,.,-3%,1%,.
Cc1c(NS(=O)(=O)c2ccccc2)ccc([N+](=O)[O-])c1Cl,?,6,.,.,16µM*,-23
COc1cccc(/C=C2\N=C(c3cncc(Br)c3)OC2=O)c1,?,-6,?,-4%,23µM*,10
C[C@]12C=CC(=O)C=C1CC[C@@H]1[C@@H]2CC[C@]2(C)OC(=O)CC[C@@H]12,-19%,.,.,.,-9%,.
COc1cccc(NC(=O)CN2CC(c3ccccc3)CC2=O)c1 (stereo not given),10%,6,2%,4%,-21%,-1
Cc1c(O)c(O)cc2c1CC=C1[C@]3(C)CC[C@]4(C)CC[C@@](C)(C(=O)O)CC4[C@]3(C)CC[C@]12C (stereo not given in full),7.3µM*,.,.,13%[56.1 µM],4.1µM*,.
COC(=O)C1=C(c2ccc(S(C)(=O)=O)cc2)C[C@@H]2CC[C@H]1N2C(=O)NCc1cccc2ccccc12,29µM*,-11,.,.,.,-11
COc1cccc(NC(=O)CCc2nc(-c3ccc(C(C)(C)C)cc3)no2)c1,?,.,.,5%,?,.
COC(=O)[C@@H]1N=C(c2ccc(OC)cc2)O[C@]12C(=O)N(C)c1cccc(Cl)c12,9%,.,.,.,-19%,0
C[C@@H]1Cc2c(Cl)cc(C(=O)N[C@H](Cc3ccccc3)C(=O)O)c(O)c2C(=O)O1,.,.,.,5%,.,.
O=C(Nc1ccc(Br)cc1)c1cc(Br)cc(Br)c1O,-25%,.,.,5%,-2%,.
CC12CC[C@H]3[C@@H](CCC4(O)C[C@H](O)CCC34/C=N/NC(=O)c3ccccc3Cl)C1(O)CCC2C1=CC(=O)OC1 (stereo not given in full),1%,4,-3%,4%,0%,-6
CCC(C)NC(=O)c1c(N)n(CC2CCCO2)c2nc3ccccc3nc12 (stereo not given),-14%,-8,21µM*,0%,-29%,-57*
CCC(C)n1c(O)c(C=NCCN2CCOCC2)c(=O)[nH]c1=S (stereo not given),28%,?,-6%,8%,-6%,34
